In the library only some 2.6% were active in any assay of this set; here they are far more common.
eIF4H FP inh = human eIF4H binding inhibitors, primary screen, translation initiation inhibitor project, biochemical, uHTS, fluorescence polarization | AID 2012, 2009 | eIF4H fluorescence polarization binding assay | Eukaryotic translation initiation factor 4H (Homo sapiens), Q15056 | actives 0.94% (n = 290,000) | inhibition, % at 35 µM;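 further: calls also rest on retests at 20 µM and on dose response follow-up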
PABP polyA inh = PABP poly(A) RNA binding inhibitors, primary screen, biochemical, fluorescence polarization, uHTS. AID 2014, 2009. Polyadenylate-binding protein 1 (Homo sapiens), P11940. inhibition, % at 35 µM. actives 1% (n = 290,000);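 further: calls also rest on retests at 20 µM and on dose response follow-up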
Target sequence (P11940 whole entry, looked up): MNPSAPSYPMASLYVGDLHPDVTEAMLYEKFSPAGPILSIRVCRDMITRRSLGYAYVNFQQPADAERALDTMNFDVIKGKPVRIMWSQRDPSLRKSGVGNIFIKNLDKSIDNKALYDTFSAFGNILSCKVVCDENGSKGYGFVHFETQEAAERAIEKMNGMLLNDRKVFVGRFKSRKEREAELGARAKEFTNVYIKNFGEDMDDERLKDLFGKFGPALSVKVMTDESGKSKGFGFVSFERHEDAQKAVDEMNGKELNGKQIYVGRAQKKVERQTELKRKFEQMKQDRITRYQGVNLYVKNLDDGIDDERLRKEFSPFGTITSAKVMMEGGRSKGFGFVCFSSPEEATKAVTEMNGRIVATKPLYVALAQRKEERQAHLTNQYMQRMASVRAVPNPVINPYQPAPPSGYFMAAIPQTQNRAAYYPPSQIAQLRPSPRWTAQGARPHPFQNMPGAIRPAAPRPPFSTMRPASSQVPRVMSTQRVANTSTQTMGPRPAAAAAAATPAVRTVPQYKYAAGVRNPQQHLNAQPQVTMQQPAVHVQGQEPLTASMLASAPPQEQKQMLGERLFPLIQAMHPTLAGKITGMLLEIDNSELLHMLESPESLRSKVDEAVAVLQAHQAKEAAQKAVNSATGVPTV
CRFBP-R2 block = antagonists of CRF-BP/CRF-R2 complex, primary screen, cell-based, HEK293, calcium dye fluorescence, uHTS; CRF-induced calcium fluorescence; inhibition, % at 11.8 µM; actives 0.59% (n = 350,000); AID 588475, 2011;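 active means inhibition of the ligand-induced calcium signal above about 50% at the single tested concentration, limit read from the data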
PHOSPHO1 inh = PubChem AID 1565; Phosphoethanolamine/phosphocholine phosphatase (Homo sapiens), Q8TCT1; recombinant PHOSPHO1, absorbance phosphatase assay; inhibition, % at 13.3 µM; actives 1.1% (n = 290,000); in the data active means inhibition above about 60%
PABP1 MLLE inh = inhibitors of PABP1 MLLE–PAM2 peptide binding, primary screen, biochemical, fluorescence polarization, FITC-PAM2, GST-MLLE; inhibition, % at 20 µM; actives 0.36% (n = 360,000); in the data active means inhibition above about 35%, passing the limit was not always enough;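 further: plate controls were DMSO wells with GST-MLLE for no effect and wells lacking GST-MLLE protein for full effect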
* = called active by the depositor; ? = inconclusive; . = no result given; + = active, no number. Unless noted, how the calls were made is not given here.

SMILES	eIF4H FP inh	PABP polyA inh	CRFBP-R2 block	PHOSPHO1 inh	PABP1 MLLE inh
C/C(=N\NC(=S)NCc1ccccc1)c1cccc(Br)c1	-5.0	28.3	5.7	-13.2	23.0
CCc1nnc(NC(=O)c2cc(-c3ccco3)nc3ccccc23)s1	76.0*	-7.7	-30.5	16.1	-7.1
O=C(Nc1ncc(Cc2cccc([N+](=O)[O-])c2)s1)c1ccco1	-0.5	6.1	-2.3	60.1*	-10.9
O=C(N/N=C/c1ccc([N+](=O)[O-])o1)C1CCCC1	23.1	14.3	-1.6	17.0	12.5
CC1(C)OCC(CNC(=O)c2[nH]c(C(F)(F)F)nc2-c2ccccc2)O1 (stereo not drawn)	.	.	.	.	2.9
COc1ccccc1C(CNC(=O)c1cc(C)nc2ccccc12)N(C)C (stereo not drawn)	5.6	-3.4	-3.2	40.5	15.4
COc1nccnc1NS(=O)(=O)c1ccc(NC(=S)NC(=O)c2ccc(F)cc2)cc1	-3.8	13.1	3.1	-21.2	48.8*
Cc1ccccc1S(=O)(=O)NC(=O)C1(C)CCN1C(=O)CCc1ccc(Cl)cc1Cl (stereo not drawn)	.	.	.	.	3.5
CC(C)OC(=O)c1nn2c(C(F)(F)F)cc(-c3ccco3)nc2c1Cl	17.7	11.6	-4.2	-0.9	-66.2
Cc1ccc([C@H]2N[C@]3(CCCN(CC4CCCCC4)C3=O)[C@H]3C(=O)N(C)C(=O)[C@@H]23)cc1	.	.	5.6	.	-16.5
CCCNC(=O)C1(C)CCN(C(=O)c2cccc(Cl)c2)C1 (stereo not drawn)	.	.	.	.	10.1
CCOc1ccc(NC(=O)CN2CCCC2c2cccs2)cc1S(=O)(=O)N1CCCC1 (stereo not drawn)	.	.	11.9	.	0.3
COc1ccccc1CC(=O)NCC1CCCO1 (stereo not drawn)	-4.7	8.3	3.5	-45.7	9.1
S=C(SSC(=S)N1CCOCC1)N1CCOCC1	.	.	.	.	10.4
c1ccc2nc3[nH]cnc3nc2c1	2.9	7.2	10.7	-11.6	48.8*
Cc1ccc(OCc2nnc(SCC(=O)C(C)(C)C)n2Cc2ccco2)cc1	5.1	-10.3	-9.1	61.0*	-139.9
CCOC(=O)C(=O)N(C)c1c(CC)nc2c(OCc3cc(Cl)cc(Cl)c3)cccn12	.	.	.	.	1.4
COc1ccccc1N1CCN(c2ccc3c(c2)S(=O)(=O)c2cccc(C(=O)NCc4cccc(F)c4)c2C3=O)CC1	.	.	4.6	.	7.9
CC(/C=C1\SC(=S)N(CC(=O)O)C1=O)=C\c1ccccc1	1.0	13.1	0.6	35.7	10.8
CCOC(=O)C1=C(C)N=c2sc(=Cc3cc(Cl)c(OCC(=O)O)c(Cl)c3)c(=O)n2C1c1cccc(OC)c1 (stereo not drawn)	.	.	.	.	-170.7
Cc1ccc(Cl)cc1-c1cc(C(=O)N2CCc3ccccc3C2)[nH]n1	.	.	.	.	-3.3
CCOC(=O)COc1cccc2c(=O)n(CC(=O)N3CCCCC3)ccc12	102.8*	61.1*	2.7	51.2	8.8
CC1(C(=O)Nc2cccc(NS(C)(=O)=O)c2)CCN1Cc1ccccc1OC(F)F (stereo not drawn)	.	.	.	.	1.3
O=C(Nc1ccc(N2CCOCC2)c(S(=O)(=O)Nc2ccc(Cl)cc2)c1)c1cnccn1	-4.4	3.3	-18.2	-54.0	40.4*
O=C(CSc1nc2[nH]ncc2c(=O)[nH]1)Nc1nccs1	+	51.6*	.	48.0	.
SMILES	eIF4H FP inh	PABP polyA inh	CRFBP-R2 block	PHOSPHO1 inh	PABP1 MLLE inh
FC(F)(F)c1cccc(-n2cccc2/C=N/n2cnnc2)c1	3.9	12.9	-8.1	94.1*	-91.6
COc1ccc(CN(C)C(=O)[C@H]2O[C@@H](n3ccc(N)nc3=O)[C@H](O)[C@@H]2O)cc1OC	.	.	.	.	6.2
C/C(N)=C(/C#N)C(=O)CSc1nncn1-c1ccccc1	7.2	11.7	2.2	68.1*	-9.3
C(=C\c1ccccc1)/CSc1nnc(-c2ccccc2)n1Cc1ccco1	-3.7	-2.0	61.9*	80.1*	-51.4
CC(C)C(=O)N(c1cc2sc(=O)oc2c2ccccc12)S(=O)(=O)c1cccs1	-1.9	0.3	-49.7	92.1*	18.2
Cc1ccc(-n2c(Cn3nc(C(F)F)cc3C(F)F)n[nH]c2=S)cc1	1.5	-0.5	-5.3	99.7*	-4.8
Cc1c(C(=O)Nc2ccc3c4c(cccc24)CC3)cccc1[N+](=O)[O-]	7.6	-0.4	-12.2	-1.8	8.9
COCCCNc1nc2nonc2nc1N1CCC(C(C)N2CCOCC2)CC1 (stereo not drawn)	8.5	-2.4	28.3	69.8*	5.1
COc1ccc(NC(=O)c2nc[nH]c2C(=O)N(C)CCO)cc1	.	.	-1.3	.	3.7
CC(=O)c1ccc(-c2cccs2)s1	-3.8	9.2	63.7*	27.7	-9.9
CC1CCN(C(=O)CCNC(=O)Cn2cnc3sc4c(c3c2=O)CCCC4)CC1	-0.3	-7.0	-9.6	3.0	2.8
CC1(C(=O)Nc2cnc3ccccc3c2)CCN1C(=O)c1ccccc1CCc1ccccc1 (stereo not drawn)	.	.	.	.	-6.8
O=C(O)c1ccc(CN2C(=O)CSC2=S)cc1	4.0	10.8	8.8	71.1*	16.8
Cn1cnnc1SCC(=O)N1N=C2/C(=C/c3ccco3)CCCC2C1c1ccco1 (stereo not drawn)	6.8	1.4	-19.3	80.1*	-3.2
CCCn1c(N2CCN(CC(=O)c3c(C)n(C)c4ccccc34)CC2)nc2c1c(=O)[nH]c(=O)n2C	-4.4	-7.4	9.7	3.7	14.4
CCO/C=C/C(O)(CNC(=O)c1ccc(C(C)(C)C)cc1)C(F)(F)F (stereo not drawn)	99.4	+	-26.6	-6.9	-10.9
CC(=O)Nc1ccc(S(=O)(=O)NCc2ccc(C(=O)NCc3ccc(Cl)cc3)cc2)cc1	-4.9	1.2	16.2	15.0	-21.1
CCOC(=O)CCC(=O)NCc1ccc2c(c1)cc(C)n2C	102.6	104.2*	-3.5	-1.6	21.4
COc1ccc(C(c2nnnn2C2CCCC2)N2CCN(C(=O)c3ccco3)CC2)cc1OC (stereo not drawn)	-12.9	2.0	-25.9	50.8	-9.6
CCN(CC(=O)Nc1c(F)cccc1F)C(=O)c1ccc2ncsc2c1	.	.	-1.5	.	-5.6
COc1nccnc1NS(=O)(=O)c1ccc(NC(=S)NC(=O)c2ccccc2F)cc1	-3.1	-4.4	-33.4	10.8	22.8
O=C(CN1CCN(C(=O)c2ccco2)CC1)Nc1c2c(nc3c1CCC3)CCCC2	5.0	19.5	71.7*	35.1	-1.0
COc1ccc2c(c1)CC/C(=C/c1ccco1)C2=O	?	+	23.0	5.7	-8.6
CC(C)[C@H](NC(=O)c1ccccc1F)C(=O)NC1CCCCCCC1	.	.	-6.9	.	-46.3
Cc1ccc(-c2nn(-c3ccccc3)cc2C(=O)O)o1	101.9*	+	.	-61.1	.
